# Screening results as filed in PubChem BioAssay.
# Nrf2 ARE act: Nrf2 pathway activation | AREc32 ARE-luciferase reporter (MCF7-derived line), luminescence, 24 h | 410,000 compounds, 0.31% hits | Potency, µM (doses to about 46.1 µM), inactives show at the top dose activation, usual class: activators | AID 624171; note: % of control where 0% means no effect; nearly all actives have a fitted effect of over 65% in size
#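 Luminescent ARE reporter assay in AREc32_Fluc cells: overnight plating at 37 deg C, 24 hr compound incubation, Steady-Glo added, 30 min RT before reading.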
# A549 viability: counter-screen for Nrf2 inhibitors: cytotoxicity in A549 cells; A549 ARE-Fluc cells, CellTiter-Fluor viability, 18-24 h; Potency, µM (top dose mostly 46 µM), for the others: at the top dose activity change, negative = cytotoxicity, hits mostly inhibitors; 390,000 compounds, 0.16% hits; AID 504648; note: % is set by controls: 0 for no effect and ±100 for the full control effect
#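 Cytotoxicity counterscreen: CellTiter-Fluor fluorescence was measured in A549 ARE_Fluc cells after 18-24 h of compound exposure in a concentration series. The subsequent BugLite luminescent read reports ARE-luciferase activity.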
# Nrf2 inh: blocks Nrf2 signaling | A549 ARE-Fluc reporter, luciferase luminescence, 18-24 h | AID 504444 | 360,000 compounds, 2.1% hits | Potency, µM (doses to about 46 µM), without a hit: at the top dose activity change, negative = inhibition, hits mostly inhibitors; note: % is set by controls: 0 for no effect and ±100 for the full control effect; nearly all actives have a fitted effect of over 60% in size
#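 Cells were seeded and rested 2 h, then exposed to compounds for 18-24 h. CellTiter-Fluor was read first as a viability measure. BugLite was added 15 min before the final luminescent read of ARE-luciferase activity in A549 cells.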
# HepG2 viability: HepG2 cytotoxicity, counter-screen for TGF-b inhibitors; AID 588856; HepG2 CAGA-GFP viability, ATP luminescence, 18 h; 410,000 compounds, 0.76% hits; Potency, µM (top dose mostly 46.1 µM), for inactives: at the highest dose activity change, negative = cytotoxicity, most hits filed as cytotoxic
#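 HepG2 CAGA-GFP cells (1000/well, DMEM with 1% FBS) received compound, then TGF-beta at 500 pg/mL final, and were incubated 18 hours at 37 degrees C. Viability was read by CellTiter-Glo luminescence. Media-only wells were set as complete cell-killing and DMSO as no toxicity.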
# TGFb SMAD3 inh: inhibitors of TGF-b signaling; Potency, µM (doses to about 46.1 µM), for the others: at the highest dose activity, negative = inhibition, hits mostly inhibitors; 410,000 compounds, 1.2% hits; HepG2 CAGA-GFP TGF-b/SMAD3 reporter, GFP fluorescence, 18 h; TGF-beta stimulated, 500 pg/mL final; AID 588855; note: % is set by controls: 0 for no effect and ±100 for the full control effect; nearly all actives have a fitted effect of over 65% in size
#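 Inhibition was scored as loss of TGF-beta-induced (500 pg/mL final, 18 hours, 37 degrees C) GFP in HEPG2 cells carrying a CAGA-GFP reporter, in DMEM with 1% FBS. Well GFP was summed per cell; Activity was normalised to unstimulated and stimulated DMSO wells, then concentration-response fitting.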
# * = called active by the depositor; ? = inconclusive; / = no result given; [ ] = another dose, or the depositor's remark. Hits are enriched below; roughly 3.6% of the tested compounds scored in any of these assays. Calls come from the whole dose curve; as a rule, active = well fitted curve in the direction sought with a large enough effect; inconclusive = small, poorly fitted or top-dose-only effect, or another doubt; inactive = no such curve, though single readings can be large; an effect the other way counts as inactive or inconclusive. Potency is the fitted concentration of half-maximal effect.
SMILES,Nrf2 ARE act,A549 viability,Nrf2 inh,HepG2 viability,TGFb SMAD3 inh
CC(C)CC(NC(=O)OCc1ccccc1)C(=O)NC(Cc1ccccc1)C(=O)CCl (stereo unspecified),?,?,-18%,-102%,10µM*
O=C(c1ccc(CNS(=O)(=O)c2ccccc2)cc1)N1CCN(Cc2ccccc2)CC1,0%,-15%,13µM*,-31%,?
CCOC(=O)Cc1c(-c2cccc(Cl)c2)nc2c3ccccc3ccn12,11%,/,/,/,/
O=C(CSc1nc2ccc(Cl)cc2[nH]1)Nc1ccc2c(c1)CCC2,5%,-2%,-3%,-30%,?
CCNC(=S)NNC(=O)c1cc(-c2ccc(OC)cc2)nc2ccccc12,2%[9.22 µM],1%,?,7.9µM*,-3%
O=c1c2cc(Br)ccc2nc(-c2cccc(C(F)(F)F)c2)n1O,0%,-17%,?,14µM*,?
O=C(NNC(=O)c1ccccc1-n1cccc1)c1ccc(Cl)cc1,0%,3%,/,3%,23%
CC(=O)c1ccc(N2CCN(c3ccc(C(N)=O)cc3[N+](=O)[O-])CC2)cc1,-1%,3%,-24%,-17%,2%
CNC[C@@H](Cc1ccccc1)NC[C@@H](CC1CCCCC1)NCCCc1ccccc1,-6%,?,-4%,13µM*,?
COc1ccc(CCC(=O)NCC(c2ccco2)N2CCc3ccccc32)cc1 (stereo unspecified),-1%,-14%,12%,9%,?
CC(=O)NCC(=O)NC1CCCc2c1cnn2-c1ccc(C(C)(C)C)cc1 (stereo unspecified),-1%,-6%,?,5%,17%
CCC[C@@H](CN[C@@H](CNC)C(C)C)NCCCCc1ccccc1,-5%,-20%,9%,16µM*,?
O=c1c2ccccc2nc(N2CCN(c3cccc(Cl)c3)CC2)n1-c1ccccc1,3%,-1%,?,-47%,7.1µM*
CCCC(=O)N1CCCC(c2cc(C(=O)Nc3ccccc3)no2)C1 (stereo unspecified),-3%,/,/,10µM*,1%
COc1ccccc1N(C)c1cc2c(c3c1ccn3C)C1CCC2O1 (stereo unspecified),-2%,/,/,-48%,16µM*
CC(=O)Nc1ccc(S(=O)(=O)N2CC3(C)CC2CC(C)(C)C3)cc1 (stereo unspecified),1%,-6%,0%,4%,6%
O=C(CSc1ccc(-c2ccccc2)nn1)NC1CCCC1,0%,0%,-19%,-17%,-7%
Cc1ccc(CNC(=O)CCn2ccc3cc(S(=O)(=O)N4CCCC4)ccc32)cc1,0%,0%,-6%,0%,-1%
O=C(Nc1ccccc1N1CCOCC1)c1ccccc1NS(=O)(=O)c1ccc(F)c(F)c1,0%,-18%,21µM*,-36%,?
Cc1ccc(S(=O)(=O)Cc2ccc(C(=O)NCCCN3CCN(C)CC3)o2)cc1,-1%,-4%,5%,2%,5%
Cc1ccc2[nH]cc(C(c3ccccc3)c3cccs3)c2c1 (stereo unspecified),0%,1%,?,16µM*,13µM*
c1ccc(CNCCCNCCCCNCCCNCc2ccccc2)cc1,-4%,-13%,?,7.9µM*,?
O=C(Nc1ccccc1F)c1ccc2c(Cl)c3c(nc2c1)CCC3,-2%,-1%,?,10µM*,?
Cc1ccc[n+](CC(=O)c2ccc(Br)cc2)c1,1%,-4%,23µM*,0%,-5%
Cc1ccc(S(=O)(=O)CCC(=O)c2ccc(O)cc2O)cc1,?,13%,5%,11µM*,11µM*
SMILES,Nrf2 ARE act,A549 viability,Nrf2 inh,HepG2 viability,TGFb SMAD3 inh
CC1Cc2cc(S(=O)(=O)N3CCN(c4ccccc4F)CC3)ccc2N1C(=O)C1CC1 (stereo unspecified),-1%,-8%,15µM*,3%,1%
CCOc1ccccc1C(=O)N(Cc1cccs1)c1ccc(Cl)cc1,9%,-4%,-28%,-97%,18µM*
Cc1cc(C)n(-c2ccc(C(=O)Nc3cccnc3Cl)cc2)n1,0%,-9%,?,-13%,-18%
CCOC(=O)c1c(-c2ccccc2)oc2ccc(OCC)cc12,2%,0%,?,-18%,-3%
Cc1nn(C)c(C)c1NC(=O)COc1ccc(F)cc1Br,0%,1%,23µM*,-5%,-10%
Cn1c(N)c(C(=O)COC(=O)c2nc(Cl)ccc2Cl)c(=O)n(C)c1=O,2.2µM*,1%,6%,-10%,0%
CN(C)c1ccc(C(=O)/C=C/c2ccco2)cc1,?,-9%,?,-27%,-6%
CCn1c2ccccc2c2cc(/C=N/NC(=O)c3ccncc3)ccc21,3%,-11%,-16%,-34%,8.9µM*
Cc1occc1C(=O)N(C)Cc1nc(-c2ccc(Cl)cc2)no1,4%,?,21µM*,-21%,14%
Cc1ccc(-c2ccc(/C=N\NC(=O)c3cc4c(ccc5ccccc54)o3)o2)cc1[N+](=O)[O-],0%,?,23µM*,17%,0%
N#Cc1ccc(-c2nc3ccc(Br)cc3c(=O)n2O)cc1,0%,-2%,1%,-34%,-12%
O=c1c2c([N+](=O)[O-])cc([N+](=O)[O-])cc2sn1Cc1ccccc1,-1%,-5%,-29%,16µM*,?
COC(=O)c1c(SCC(=O)Nc2cc(C)cc(C)c2)[nH]c2ccccc2c1=O,-2%,-6%,?,10µM*,13µM*
Cc1cc2nn(-c3ccc(F)cc3)nc2cc1N,5%,2%,?,-23%,?
COc1ccc(C2NN=C(c3c[nH]c4ccccc34)C2O)cc1 (stereo unspecified),17%,-2%,-8%,-25%,?
CCOC(=O)c1cnc(SCC(=O)Nc2cc(OC)ccc2OC)nc1N,0%,-18%,10µM*,-31%,-3%
Nc1c(C(=O)NCc2ccc(F)cc2)c2nc3ccccc3nc2n1CCCN1CCOCC1,-2%,?,?,18µM*,?
CC1Cc2ccccc2N1C(=O)CSc1nnc(-c2ccccc2)c(-c2ccccc2)n1 (stereo unspecified),0%,0%[1.84 µM],23µM*,-15%,-14%
CCOC(=O)c1cc(C)n(CCc2ccccc2)c1C,0%,-13%,2%,-16%,2%
CCOCCCn1c(-c2ccc(Cl)cc2)n[nH]c1=S,0%,1%,-16%,-4%,-1%
COc1ccccc1Nc1c2c(nc3ccc(NC(=O)c4cccc(OC)c4OC)cc13)CCCC2,-4%,?,8%[9.27 µM],-57%,?
NC(=O)C1CCN(C2=C(Cl)C(=O)c3ccccc3C2=O)CC1,26%,/,-12%,7.1µM*,?
CCc1cc2c(NCC(=O)O)ncnc2s1,0%,-2%,-7%,-17%,4%
